Results: PubChem BioAssay (EPA / NIEHS)
The source made the active and inactive calls. How the source made its calls: active means hit-call score of the fitted dose curve at least 0.9, where 1 is the maximum; inactive means score below 0.9.

Tests used:
[1] = ATG_CRE_CIS: Attagene CIS-FACTORIAL HepG2 Assay for human cAMP Responsive Element (CRE) binding protein 3 (AID 2282926); conditions: HepG2 CRE cis-reporter, Attagene multiplexed mRNA; actives raise or lower the signal
In short: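 HepG2 cells transiently transfected with cis-element-driven multiple reporter transcription units; CRE reporter mRNA measured 24 h after dosing by RT-PCR, 6-FAM labelling, HpaI digestion and capillary electrophoresis. Bidirectional fit versus DMSO baseline.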

[2] = ATG_DR4_LXR_CIS: Attagene CIS-FACTORIAL HepG2 Assay for human Liver X Receptor (LXR), DR4 submotif (AID 2282929); conditions: HepG2 Attagene DR4 cis-reporter, mRNA transcription; actives raise or lower the signal
In short: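 Transiently transfected HepG2 liver cells; cis-regulated reporters; 24 h dosing. RT-PCR plus CE read-out of reporter mRNA. DMSO baseline, bidirectional curve fitting.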

[3] = ATG_AP_1_CIS: Attagene CIS-FACTORIAL HepG2 Assay for human Activator Protein 1 (AP-1) (AID 2282931); conditions: HepG2 Attagene cis-factorial AP-1 reporter mRNA; actives raise or lower the signal
In short: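 We transfected HepG2 cells transiently with a set of cis-regulated reporter transcription units, dosed them for 24 h, and quantified reporter mRNA via RT-PCR and capillary electrophoresis, scoring gain or loss of signal relative to DMSO.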

[4] = ATG_AP_2_CIS: Attagene CIS-FACTORIAL HepG2 Assay for human Activator Protein 2 (AP-2) (AID 2282932); conditions: HepG2 AP-2 cis-reporter, Attagene transcription factor profiling; actives raise or lower the signal
In short: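 Step one: transient transfection of HepG2 with reporter transcription units. Step two: 24 h chemical exposure. Step three: RNA extraction, RT-PCR, labelled fragment analysis by capillary electrophoresis; DMSO serves as baseline.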

[5] = target: Transcription factor E2F1 (Homo sapiens) (UniProt Q01094); assay: ATG_E2F_CIS: Attagene CIS-FACTORIAL HepG2 Assay for human E2F Transcription Factor 1 (AID 2282935); conditions: HepG2 Attagene cis-reporter, E2F reporter RNA transcripts; actives raise or lower the signal
Transcription factor E2F1 (Homo sapiens), sequence (Q01094 whole entry, looked up): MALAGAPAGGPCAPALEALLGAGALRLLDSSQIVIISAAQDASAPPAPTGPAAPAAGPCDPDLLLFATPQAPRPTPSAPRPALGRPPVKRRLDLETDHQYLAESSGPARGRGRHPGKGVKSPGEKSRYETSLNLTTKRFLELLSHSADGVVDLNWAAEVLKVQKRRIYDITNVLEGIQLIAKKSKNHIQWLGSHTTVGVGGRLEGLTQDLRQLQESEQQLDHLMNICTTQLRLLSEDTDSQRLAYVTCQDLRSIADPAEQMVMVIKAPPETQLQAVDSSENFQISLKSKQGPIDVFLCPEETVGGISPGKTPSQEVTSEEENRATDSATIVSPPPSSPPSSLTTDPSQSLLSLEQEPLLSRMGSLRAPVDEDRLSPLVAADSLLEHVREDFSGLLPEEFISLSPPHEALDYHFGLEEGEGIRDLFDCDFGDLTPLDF
In short: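 Total RNA from 24 h-treated, reporter-transfected HepG2 cells undergoes DNase I treatment, oligo(dT) reverse transcription, PCR and 6-FAM primer extension before capillary electrophoresis.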

[6] = ATG_M_61_CIS: Attagene CIS-FACTORIAL HepG2 Assay for M61 Transcription Factor (Internal Marker) (AID 2282937); conditions: HepG2 Attagene CIS-FACTORIAL M61 internal marker reporter; actives raise or lower the signal
In short: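 Multiplexed reporter mRNA assay, HepG2 human hepatoma cells, 24 h treatment. Signal: FAM-labelled, HpaI-digested RT-PCR fragments by CE. Fit: bidirectional, baseline DMSO.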

[7] = ATG_EGR_CIS: Attagene CIS-FACTORIAL HepG2 Assay for human Early Growth Response 1 (EGR1) (AID 2282938); conditions: HepG2 Attagene CIS-FACTORIAL EGR reporter mRNA; actives raise or lower the signal
In short: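 Multiplexed cis-reporter system in human hepatoma HepG2 cells, transiently transfected. Cells are dosed for 24 h; reporter transcripts are amplified, fluorescently tagged and sized by capillary electrophoresis, with DMSO as negative control.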

[8] = ATG_M_19_CIS: Attagene CIS-FACTORIAL HepG2 Assay for M19 Transcription Factor (Internal Marker) (AID 2282939); conditions: HepG2 Attagene CIS-FACTORIAL M19 internal marker reporter; actives raise or lower the signal
In short: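 Transfect HepG2 with MRTU reporter library → dose chemical, 24 h → isolate total RNA, reverse-transcribe with oligo(dT) → PCR, 6-FAM label, HpaI cut (2 h, 37 C) → capillary electrophoresis. Bidirectional fit vs DMSO.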

[9] = ATG_Ets_CIS: Attagene CIS-FACTORIAL HepG2 Assay for human Erythroblast Transformation Specific (ETS) (AID 2282941); conditions: HepG2 ETS cis-reporter transcription, actives raise or lower the signal
In short: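 After transient cis-reporter transfection, HepG2 cells receive test chemical for 24 h. Reporter mRNA levels, measured by RT-PCR and capillary electrophoresis fluorescence, are analysed bidirectionally relative to the DMSO baseline.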

[10] = target: Hepatocyte nuclear factor 3-beta (Homo sapiens) (UniProt Q9Y261); assay: ATG_FoxA2_CIS: Attagene CIS-FACTORIAL HepG2 Assay for human Forkhead box A2 (FOXA2) (AID 2282942); conditions: HepG2 cis-reporter transcription factor activity, 24 h; actives raise or lower the signal
Hepatocyte nuclear factor 3-beta (Homo sapiens), sequence (Q9Y261 whole entry, looked up): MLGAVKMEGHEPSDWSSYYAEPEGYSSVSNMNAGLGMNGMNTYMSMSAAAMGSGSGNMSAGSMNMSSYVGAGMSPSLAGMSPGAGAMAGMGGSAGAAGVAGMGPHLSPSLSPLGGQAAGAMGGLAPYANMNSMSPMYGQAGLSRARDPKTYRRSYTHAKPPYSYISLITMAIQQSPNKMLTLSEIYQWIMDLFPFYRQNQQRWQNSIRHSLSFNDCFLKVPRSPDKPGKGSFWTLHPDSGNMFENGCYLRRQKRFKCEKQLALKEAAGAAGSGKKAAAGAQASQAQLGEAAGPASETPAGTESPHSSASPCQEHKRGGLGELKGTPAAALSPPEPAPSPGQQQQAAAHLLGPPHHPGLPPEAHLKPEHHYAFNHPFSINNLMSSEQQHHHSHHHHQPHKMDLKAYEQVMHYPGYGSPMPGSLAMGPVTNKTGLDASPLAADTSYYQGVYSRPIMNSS
In short: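 Multiplexed cis-element reporter assay in transiently transfected HepG2. Twenty-four hours post-dosing, RNA was reverse-transcribed, amplified, FAM-labelled, HpaI-digested and separated by CE. Activity gain or loss relative to DMSO.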

[11] = ATG_GATA_CIS: Attagene CIS-FACTORIAL HepG2 Assay for human GATA Binding Protein (AID 2282944); conditions: HepG2 GATA cis-element reporter, Attagene multiplex mRNA; actives raise or lower the signal
In short: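 Transient MRTU transfection, HepG2, 24 h compound exposure. Total RNA → oligo(dT) RT → PCR → 6-FAM primer extension → HpaI cut → CE. Bidirectional fit vs DMSO.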

[12] = ATG_GLI_CIS: Attagene CIS-FACTORIAL HepG2 Assay for human Zinc Finger Protein GLI1 (AID 2282945); conditions: HepG2, Attagene cis-factorial reporter mRNA, GLI element; actives raise or lower the signal
In short: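 Bidirectional curve fits relative to DMSO, using reporter mRNA levels from RT-PCR plus capillary electrophoresis. Cells were HepG2 transiently carrying cis-regulated reporter constructs, harvested 24 h after dosing.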

[13] = ATG_ISRE_CIS: Attagene CIS-FACTORIAL HepG2 Assay for human Interferon Regulatory Factor 1 (IRF1) binding to an Interferon-Stimulated Response Element (ISRE) (AID 2282948); conditions: HepG2 ISRE cis-reporter (Attagene), mRNA transcription readout; actives raise or lower the signal
In short: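 Quantitation relies on labelled RT-PCR fragments separated by capillary electrophoresis. Human HepG2 cells bearing cis-promoter reporter constructs were treated 24 h; DMSO served as baseline for bidirectional fitting.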

[14] = ATG_M_32_CIS: Attagene CIS-FACTORIAL HepG2 Assay for M32 Transcription Factor (Internal Marker) (AID 2282949); conditions: HepG2 Attagene cis-factorial M32 reporter, mRNA; actives raise or lower the signal;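 further: background control marker of the multiplexed CIS panel rather than a real target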
In short: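 Internal background marker read-out: RT-PCR/capillary electrophoresis fluorescence of reporter transcripts from transiently transfected HepG2 cells after 24 h chemical exposure. Activity fitted bidirectionally relative to DMSO negative control.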

[15] = ATG_M_06_CIS: Attagene CIS-FACTORIAL HepG2 Assay for M06 Transcription Factor (Internal Marker) (AID 2282950); conditions: HepG2 Attagene CIS-FACTORIAL M06 internal marker reporter; actives raise or lower the signal
In short: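 Read-out is fluorescence of labelled reporter cDNA fragments resolved by capillary electrophoresis after RT-PCR. Cells: HepG2 carrying transfected cis-promoter reporter units, treated 24 h. Gain or loss of signal fitted relative to DMSO.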

[16] = ATG_MRE_CIS: Attagene CIS-FACTORIAL HepG2 Assay for human Metal Responsive Element (MRE) (AID 2282954); conditions: HepG2 MRE cis-reporter transcription, Attagene multiplex; actives raise or lower the signal
In short: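 After a 24 h chemical exposure, transiently transfected HepG2 cells yield RNA whose reporter sequences are amplified, FAM-labelled and sized by capillary electrophoresis. Curves are fitted bidirectionally relative to DMSO.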

[17] = target: Paired box protein Pax-6 (Homo sapiens) (UniProt P26367); assay: ATG_Pax6_CIS: Attagene CIS-FACTORIAL HepG2 Assay for human Paired Box 6 (PAX6) (AID 2282956); conditions: HepG2 CIS-FACTORIAL PAX6 reporter transcription, RNA readout; actives raise or lower the signal
Paired box protein Pax-6 (Homo sapiens), sequence (P26367 whole entry, looked up): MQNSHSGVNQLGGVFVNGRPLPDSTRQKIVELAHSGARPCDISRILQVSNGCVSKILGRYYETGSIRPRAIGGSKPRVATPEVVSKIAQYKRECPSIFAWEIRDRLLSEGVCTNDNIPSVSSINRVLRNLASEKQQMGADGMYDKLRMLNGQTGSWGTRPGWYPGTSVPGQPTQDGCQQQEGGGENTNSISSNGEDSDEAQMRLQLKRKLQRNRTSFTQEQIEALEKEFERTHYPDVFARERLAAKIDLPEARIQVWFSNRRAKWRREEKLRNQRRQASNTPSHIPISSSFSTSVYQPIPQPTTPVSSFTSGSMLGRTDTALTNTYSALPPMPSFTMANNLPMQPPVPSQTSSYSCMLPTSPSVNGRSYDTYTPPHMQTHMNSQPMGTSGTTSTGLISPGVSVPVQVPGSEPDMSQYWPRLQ
In short: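 After twenty-four hours of chemical exposure, transfected HepG2 cells are harvested for RNA. Cis-promoter reporter transcripts are amplified, fluorescently labelled and sized by capillary electrophoresis, with gain and loss of signal scored against DMSO.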

[18] = ATG_PXRE_CIS: Attagene CIS-FACTORIAL HepG2 Assay for human Pregnane X Receptor Element (PXRE) (AID 2282957); conditions: HepG2 Attagene CIS-FACTORIAL PXRE reporter, mRNA; actives raise or lower the signal
In short: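 HepG2 cells transiently transfected with cis-element-driven multiplexed reporter units; after 24 h chemical exposure, reporter mRNA measured by RT-PCR, 6-FAM labelling, HpaI digestion and capillary electrophoresis. Bidirectional fitting relative to DMSO.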

[19] = target: Transcription factor Sp1 (Homo sapiens) (UniProt P08047); assay: ATG_Sp1_CIS: Attagene CIS-FACTORIAL HepG2 Assay for human Specificity Protein 1 (Sp1) (AID 2282961); conditions: HepG2 Sp1 cis-reporter transcription, actives raise or lower the signal
Transcription factor Sp1 (Homo sapiens), sequence (P08047 whole entry, looked up): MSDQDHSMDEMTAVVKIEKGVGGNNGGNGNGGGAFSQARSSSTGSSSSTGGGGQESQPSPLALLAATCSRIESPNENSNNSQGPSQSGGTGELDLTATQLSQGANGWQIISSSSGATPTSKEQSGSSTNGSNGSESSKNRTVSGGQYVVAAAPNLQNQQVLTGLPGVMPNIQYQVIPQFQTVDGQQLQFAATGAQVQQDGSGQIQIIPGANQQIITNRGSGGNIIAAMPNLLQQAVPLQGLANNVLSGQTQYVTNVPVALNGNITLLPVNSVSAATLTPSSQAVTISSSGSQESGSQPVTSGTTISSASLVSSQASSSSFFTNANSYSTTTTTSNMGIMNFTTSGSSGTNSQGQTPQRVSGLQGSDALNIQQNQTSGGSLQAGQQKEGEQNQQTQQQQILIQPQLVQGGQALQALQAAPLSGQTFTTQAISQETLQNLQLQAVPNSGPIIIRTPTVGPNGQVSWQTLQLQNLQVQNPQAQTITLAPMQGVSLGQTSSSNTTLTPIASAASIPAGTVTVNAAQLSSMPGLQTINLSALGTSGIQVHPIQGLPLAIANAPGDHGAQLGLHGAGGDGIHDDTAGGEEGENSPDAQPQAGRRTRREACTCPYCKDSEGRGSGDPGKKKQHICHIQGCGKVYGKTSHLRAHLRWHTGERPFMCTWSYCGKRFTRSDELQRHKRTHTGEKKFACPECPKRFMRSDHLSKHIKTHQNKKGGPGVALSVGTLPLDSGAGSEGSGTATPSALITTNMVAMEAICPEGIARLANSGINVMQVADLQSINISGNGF
In short: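 Chemicals are dosed onto HepG2 cells transfected with multiple cis-promoter reporter constructs, and after 24 h reporter RNA is reverse-transcribed, PCR-amplified and resolved by capillary electrophoresis for fluorescence quantitation; activity is scored up or down against DMSO.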

[20] = target: Signal transducer and activator of transcription 3 (Homo sapiens) (UniProt P40763); assay: ATG_STAT3_CIS: Attagene CIS-FACTORIAL HepG2 Assay for human Signal Transducer and Activator of Transcription 3 (STAT3) (AID 2282963); conditions: HepG2, Attagene cis-factorial STAT3 reporter transcription; actives raise or lower the signal
Signal transducer and activator of transcription 3 (Homo sapiens), sequence (P40763 whole entry, looked up): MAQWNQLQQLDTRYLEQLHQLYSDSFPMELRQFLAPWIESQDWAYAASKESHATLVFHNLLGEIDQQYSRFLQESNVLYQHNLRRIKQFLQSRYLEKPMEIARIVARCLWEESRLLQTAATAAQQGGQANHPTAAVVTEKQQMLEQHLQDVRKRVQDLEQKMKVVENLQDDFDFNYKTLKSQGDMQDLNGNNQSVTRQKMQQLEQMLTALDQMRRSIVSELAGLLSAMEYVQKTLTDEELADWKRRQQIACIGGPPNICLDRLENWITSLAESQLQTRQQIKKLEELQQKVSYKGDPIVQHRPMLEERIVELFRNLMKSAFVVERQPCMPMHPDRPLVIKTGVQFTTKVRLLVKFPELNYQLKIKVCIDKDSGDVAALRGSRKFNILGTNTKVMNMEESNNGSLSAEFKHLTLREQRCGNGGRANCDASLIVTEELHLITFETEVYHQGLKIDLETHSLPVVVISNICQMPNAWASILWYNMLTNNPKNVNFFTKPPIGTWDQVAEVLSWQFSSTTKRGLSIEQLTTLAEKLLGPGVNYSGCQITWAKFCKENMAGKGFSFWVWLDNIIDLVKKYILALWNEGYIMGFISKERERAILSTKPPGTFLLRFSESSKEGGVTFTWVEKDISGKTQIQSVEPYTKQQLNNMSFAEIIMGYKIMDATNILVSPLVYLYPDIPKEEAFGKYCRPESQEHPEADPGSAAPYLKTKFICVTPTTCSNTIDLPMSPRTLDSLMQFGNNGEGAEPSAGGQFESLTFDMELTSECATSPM
In short: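 After a 24 h compound incubation, total RNA from MRTU-transfected HepG2 cells was converted to cDNA and reporter sequences PCR-amplified, labelled and profiled by capillary electrophoresis. Gain and loss of signal were referenced to DMSO.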

Measured: AC50

CCCOC(=O)c1ccccc1C(=O)OCCC
active: [18] 28.9 µM
inactive: all other assays above

N#CCCCl
inactive: all assays above

COCC(=O)N(c1c(C)cccc1C)N1CCOC1=O
active: [18] 29.9 µM
inactive: all other assays above

CN(C)CCC#N
inactive: all assays above

CC(C)C(=O)Cl
inactive: all assays above
